Source: ChEMBL document CHEMBL3433997, “St. Jude Leishmania screening dataset” (2016)

Assays:
Type in all cases: functional
[1] = molecular target: Solute carrier family 2, facilitated glucose transporter member 1 (Homo sapiens) (UniProt P11166); assay: ST_JUDE_LEISH: Cytotoxicity at 2uM final concentration against transgenic Leishmania Mexicana promastigotes LmGLUT1 that are glucose transport deficient and complemented with the human glucose transporter GLUT1. Activity is measured by DNA content using SYBR green in vitro
[2] = molecular target: Hexose transporter 1 (Plasmodium falciparum) (UniProt O97467); assay: ST_JUDE_LEISH: Cytotoxicity at 2uM final concentration against transgenic Leishmania Mexicana promastigotes LmPfHT that are glucose transport deficient and complemented with the Plasmodium falciparum hexose transporter. Activity is measured by DNA content using SYBR green in vitro
[3] = molecular target: Glucose transporter (Leishmania mexicana) (UniProt O61059); assay: ST_JUDE_LEISH: Cytotoxicity at 2uM final concentration against transgenic Leishmania Mexicana promastigotes LmGT2 that are glucose transport deficient and complemented with the L. Mexicana glucose transporter 2. Activity is measured by DNA content using SYBR green in vitro

Sequence of Solute carrier family 2, facilitated glucose transporter member 1 (Homo sapiens) (P11166 whole entry): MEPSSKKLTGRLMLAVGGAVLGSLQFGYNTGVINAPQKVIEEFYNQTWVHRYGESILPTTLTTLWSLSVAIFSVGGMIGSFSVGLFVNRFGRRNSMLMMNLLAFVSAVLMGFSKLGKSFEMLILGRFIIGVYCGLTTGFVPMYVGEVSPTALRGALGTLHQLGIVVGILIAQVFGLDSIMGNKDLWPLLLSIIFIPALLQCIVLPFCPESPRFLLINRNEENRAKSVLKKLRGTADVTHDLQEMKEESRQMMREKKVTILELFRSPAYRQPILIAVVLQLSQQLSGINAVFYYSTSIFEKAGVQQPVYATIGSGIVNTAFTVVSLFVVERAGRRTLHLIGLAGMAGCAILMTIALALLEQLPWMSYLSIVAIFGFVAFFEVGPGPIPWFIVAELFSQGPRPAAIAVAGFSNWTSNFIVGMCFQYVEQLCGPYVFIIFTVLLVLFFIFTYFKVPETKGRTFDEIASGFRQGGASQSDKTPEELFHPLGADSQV

SMILES	inhibition [1] [%]	inhibition [2] [%]	inhibition [3] [%]
Cc1ccc(CC(C)NCC(O)c2cccc(C(F)(F)F)c2)cc1F (stereo unspecified)	6.67	6.24	5.67
CS(=O)(=O)Nc1ccc2[nH]cc(C3CC4CCC(C3)N4CC3CCC(NC(=O)/C=C/c4ccc(Cl)c(Cl)c4)CC3)c2c1 (stereo unspecified)	5.91	5.37	5.09
O=C(/C=C/c1ccc(Cl)c(Cl)c1)NCCCCCN1C2CCC1CC(c1c[nH]c3ccccc13)C2 (stereo unspecified)	0.42	1.9	2.33
Clc1ccc2nccc(N3CCC(CN4CCC(c5c[nH]c6ccccc56)CC4)CC3)c2c1	0.88	0.94	2.61
CN1CC=C(c2c[nH]c3ccc(Br)cc23)CC1	1.93	0.19	-0.72
COCCSc1ccc(CC(C)NCC(O)c2cccc(Cl)c2)cc1 (stereo unspecified)	0.56	0.25	0.74
COc1ccc(C=CC(=O)N2CCC(CN3CCC(c4c[nH]c5ccccc45)CC3)CC2)cc1OC	1.11	0.91	-0.06
COc1ccc(C(=O)C2CC2CN2CC=C(c3c(C)[nH]c4ccccc34)CC2)cc1 (stereo unspecified)	-1.12	2.52	3.3
CNCCCN(C)C(=O)Oc1c(Br)c(C)nc(C)c1-c1ccc(Oc2ccc(OC(F)(F)F)cc2)cc1	-0.18	-3.25	-1.27
CCC(C)CN1CCC(N(C)c2cc(NC(=O)c3cccc(C)c3)ccn2)CC1 (stereo unspecified)	-1.69	1.14	-0.14
CC[C@H]1CN2CC[C@@H]1C[C@H]2[C@H](O)c1ccnc2ccc(OC)cc12	0.79	0.55	3.26
COc1cc(NCCCNC(=O)c2cn(Cc3ccccc3)c3ccccc23)nc2ccccc12	-0.26	-0.48	-1.02
O=C(NC1CCC(CN2CCC(c3c[nH]c4ccccc34)CC2)CC1)c1cc2ccccc2o1 (stereo unspecified)	2.54	0.9	-2.2
O=C(/C=C/c1ccc(Cl)cc1Cl)NC1CCC(CN2CCC(c3c[nH]c4ccccc34)CC2)CC1 (stereo unspecified)	10.9	13.1	9.99
O=c1n[n+](C2CCCCC2)[n-]o1	-0.73	-0.13	-0.34
CC(C)CNCc1cccc(-c2ccc(CN(C(=O)NC3CCCCC3)C3CCN(Cc4ccccc4)CC3)cc2)c1	4.72	5.99	5.84
CNCCCCCCc1ccc(CC(C)NCC(O)c2cccc(Cl)c2)cc1 (stereo unspecified)	6.3	2.29	0.1
CC(C)CNCc1ccc(-c2cccc(CN(C(=O)NC3CCCCC3)C3CCN(Cc4ccccc4)CC3)c2)cc1	0.87	-0.07	3.1
CC[C@H]1CN2CC[C@@H]1C[C@H]2[C@H](O)c1cc(N2CCSCC2)nc2ccc(OC)cc12	3.55	3.67	-0.01

SMILES	inhibition [1] [%]	inhibition [2] [%]	inhibition [3] [%]
CC[C@H]1CN2CC[C@@H]1C[C@H]2[C@H](O)c1cc(N2CCC(O)CC2)nc2ccc(OC)cc12	-1.16	-0.97	-0.9
CN(c1cc(NC(=O)c2cccs2)ccn1)C1CCN(Cc2cccc(F)c2)CC1	3.38	3	5.71
CC[C@H]1CN2CC[C@@H]1C[C@H]2[C@H](O)c1cc(N2CCC(CO)CC2)nc2ccc(OC)cc12	1.5	1.17	2.66
CNCCc1c(O)ccc2ccccc12	2.95	3.27	3.59
O=C(c1cc(C(=O)NCc2ccc(Cl)cc2)c(=O)n(Cc2ccc(Cl)cc2)c1)c1cc(F)ccc1O	2.53	1.86	1.19
Cc1cc2ccc(CNCCc3ccccc3Br)cc2nc1N	3.28	2.77	3.87
COC(=O)/C=C/C(=O)N[C@@H]1CC[C@@]2(O)[C@H]3Cc4ccc(O)c5c4[C@@]2(CCN3CC2CC2)[C@H]1O5	4.79	5.03	6.57
COCCNCc1cccc(-c2ccccc2CN(C(=O)Nc2ccccc2)C2CCN(Cc3ccccc3)CC2)c1	-0.65	-2.21	4.23
O=C(c1ccccc1)C1CC1CN1CC=C(c2c[nH]c3ccccc23)CC1 (stereo unspecified)	2.08	0.92	8.35
COc1ccc2nc(-c3ccc(F)cc3)cc([C@@H](O)[C@@H]3C[C@@H]4CCN3CC4C=NO)c2c1 (stereo partly specified)	4.55	4.75	3.7
O=C1COc2ccccc2N1CCN1CCC(NCc2ccc(-c3cccs3)cc2)CC1	8.28	7.16	3.03
CC(C)c1ccc(C=CC(=O)NC2CCC(CN3CCC(c4c[nH]c5ccccc45)CC3)CC2)cc1 (stereo unspecified)	2.2	1.4	2.47
CC[C@H]1CN2CC[C@H]1C[C@H]2[C@H](O)c1cc(-c2ccc(OC(F)(F)F)cc2)nc2ccc(OC)cc12	4.51	2.38	3.6
O=C(Cc1cc(=O)oc2cc(O)ccc12)NC1CCC(CN2CCC(c3c[nH]c4ccccc34)CC2)CC1 (stereo unspecified)	2.39	2.2	2.14
Cc1csc(-c2ccc3[nH]cc(C4=CCN(C)CC4)c3c2)n1	7.46	9.43	6.12
O=C(Nc1ccc(Oc2ccccc2)cc1)N1CCC(CN2CCC(c3c[nH]c4ccccc34)CC2)CC1	1.64	2.58	-1.12
CN1CC(c2ccc(Cl)c(Cl)c2)OC1=N (stereo unspecified)	-0.53	0.23	-0.89
CC(=O)C1(c2ccccc2)CCN(CCC2(c3ccc(Cl)c(Cl)c3)CN(C(=O)C3CCCCC3)CCO2)CC1 (stereo unspecified)	4.85	2.27	3.92
